The supplement of paper PMC9694430

Legend:
Experiment in all cases: thermal shift delta Tm vs DMSO control; higher = stronger stabilization (binding)
Conditions in all cases: 12.5 µM; protein concentration 2 µM
LOC_OS01G57100-cb003 = test system: LOC_OS01G57100-cb003
Outline: (§1)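 The melting temperature shift given here is a triplicate mean, measured against protein that received only DMSO. Melting temperatures came from Boltzmann fits of differential scanning fluorimetry data on E. coli-expressed, purified rice kinase domain constructs. Each 19.5 μl well contained 2 μM kinase, 100 mM potassium phosphate pH 7.5, 150 mM NaCl, 10% glycerol, 5 × SYPRO Orange and compound in DMSO. Plates were scanned from 25°C to 95°C at 0.05°C/s.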

LOC_OS01G60330-cb001 = test system: LOC_OS01G60330-cb001
Outline: as §1

LOC_OS01G60700-cb002 = test system: LOC_OS01G60700-cb002
Outline: as §1

LOC_OS01G63280-cb003 = test system: LOC_OS01G63280-cb003
Outline: as §1

LOC_OS01G67340-cb003 = test system: LOC_OS01G67340-cb003
Outline: as §1

LOC_OS01G70970-cb002 = test system: LOC_OS01G70970-cb002
Outline: as §1

LOC_OS02G07810-cb001 = test system: LOC_OS02G07810-cb001
Outline: as §1

LOC_OS02G08530-cb003 = test system: LOC_OS02G08530-cb003
Outline: as §1

LOC_OS02G14120-cb001 = test system: LOC_OS02G14120-cb001
Outline: as §1

LOC_OS02G17970-cb001 = test system: LOC_OS02G17970-cb001
Outline: as §1

Row | SMILES | thermal shift delta Tm (LOC_OS01G57100-cb003) | thermal shift delta Tm (LOC_OS01G60330-cb001) | thermal shift delta Tm (LOC_OS01G60700-cb002) | thermal shift delta Tm (LOC_OS01G63280-cb003) | thermal shift delta Tm (LOC_OS01G67340-cb003) | thermal shift delta Tm (LOC_OS01G70970-cb002) | thermal shift delta Tm (LOC_OS02G07810-cb001) | thermal shift delta Tm (LOC_OS02G08530-cb003) | thermal shift delta Tm (LOC_OS02G14120-cb001) | thermal shift delta Tm (LOC_OS02G17970-cb001)
1 | CN1CCN(c2cccc(Nc3nc4c(-c5ccc(S(C)(=O)=O)cc5)cccn4n3)c2)CC1 | 0.76 °C | 13.8 °C | 0.45 °C | 0.49 °C | 1.35 °C | 0.37 °C | 0.59 °C | 1.34 °C | 6.3 °C | 0.48 °C
2 | FC(F)(F)c1ccc(/C=C/c2nc(COc3ccc(CCCCn4ccnn4)cc3)co2)cc1 [Mubritinib (TAK 165)] | 0.83 °C | 0.99 °C | 0.41 °C | 0.22 °C | -0.98 °C | 0.3 °C | 0.23 °C | 0.63 °C | 0.38 °C | 0.37 °C
3 | O=C(O)[C@]1(Cc2cccc(Nc3nccs3)n2)CC[C@@H](Oc2cccc(Cl)c2F)CC1 | 5.7 °C | 1.72 °C | -1.18 °C | 0.43 °C | 3.34 °C | 9.45 °C | 0.53 °C | 5.62 °C | 13.5 °C | 0.24 °C
4 | COc1ccc(C(=O)Nc2sc3c(c2C(N)=O)CCCC3)cc1OC | 1.3 °C | 1.24 °C | 1.23 °C | 0.62 °C | 1.69 °C | 0.41 °C | 1.01 °C | 2.12 °C | 2.58 °C | 0.27 °C
5 | C#Cc1cccc(Nc2ncnc3cc(OC)c(OCCCCCCC(=O)NO)cc23)c1 | 0.24 °C | 0.19 °C | 0.52 °C | 0.06 °C | -0.47 °C | 0.22 °C | 0.79 °C | 0.57 °C | 1.05 °C | 0.31 °C
6 | COc1ccc(-c2cc3nccn3c(Nc3ncccc3C(N)=O)n2)cc1OC | 0.13 °C | 1.34 °C | 1.05 °C | 1.03 °C | 0.74 °C | 0.22 °C | 0.81 °C | 3.01 °C | 3.03 °C | 0.79 °C
7 | CCc1nc(-c2cccc(C)c2)c(-c2ccnc(NC(=O)c3ccccc3)c2)s1 | 0.93 °C | 1.03 °C | 1.53 °C | 0.61 °C | 0.22 °C | 0.22 °C | 0.98 °C | 0.24 °C | 0.43 °C | 0.22 °C
8 | Cc1c(C(=O)N2CCOc3ccc(-c4ccc(N)nc4)cc3C2)ccc(S(C)(=O)=O)c1F | -0.07 °C | 0.34 °C | 0.98 °C | 0.62 °C | 0.21 °C | 0.48 °C | -0.03 °C | 0.91 °C | 0.74 °C | 0.12 °C
9 | COc1cc2ccc(=O)oc2cc1O [Scopoletin] | 0.91 °C | 0.02 °C | -0.06 °C | -0.04 °C | -0.05 °C | 0.41 °C | -1.02 °C | 0.39 °C | 0.77 °C | 1.18 °C
10 | CCCCCCCCCCCCCCCCOP(=O)([O-])OCC[N+](C)(C)C [Miltefosine] | -11.3 °C | -3.63 °C | -6.31 °C | -4.06 °C | -4.33 °C | -8.33 °C | -3.73 °C | -3.69 °C | -6.59 °C | -5.83 °C
11 | CS(=O)(=O)N1CCN(Cc2cc3nc(-c4cccc5[nH]ncc45)nc(N4CCOCC4)c3s2)CC1 [Pictilisib (GDC-0941)] | 0.25 °C | 2.44 °C | 0.85 °C | -0.25 °C | -0.42 °C | 0.62 °C | 0.7 °C | 1.22 °C | 0.32 °C | 0.17 °C
12 | N#Cc1cccc(-c2c[nH]c3ncnc(N4CCOCC4)c23)c1 | 1.38 °C | 0.98 °C | 0.99 °C | 4.38 °C | 1.62 °C | 0.07 °C | 0.61 °C | 2.7 °C | 3.85 °C | 0.73 °C
13 | CC1(C)CNc2cc(NC(=O)c3cccnc3NCc3ccncc3)ccc21 [Motesanib Diphosphate (AMG-706)] | 1.3 °C | 1.28 °C | 1.09 °C | 8.62 °C | -0.45 °C | 0.75 °C | 0.59 °C | 0.61 °C | -0.17 °C | 0.6 °C
14 | COc1ccc(S(=O)(=O)N(C(C)=O)c2ccccc2/C=C/c2cc[n+]([O-])cc2)cc1 | 1.85 °C | 0.75 °C | 0.63 °C | 0.55 °C | -0.3 °C | 0.2 °C | 1.33 °C | 0.62 °C | 2.16 °C | 1.01 °C
15 | Cn1cc(-c2ccc3nnc(C(F)(F)c4ccc5ncccc5c4)n3n2)cn1 | 1.42 °C | 1.1 °C | 1.32 °C | 0.31 °C | -0.37 °C | 0.13 °C | 0.91 °C | 1.21 °C | 2.28 °C | 0.51 °C
16 | O=C1NC(=O)[C@@H](c2cn3c4c(cccc24)CCC3)[C@@H]1c1c[nH]c2ccccc12 [Tivantinib (ARQ 197)] | 1.7 °C | 0.74 °C | 0.02 °C | 0.24 °C | 0.37 °C | 0.39 °C | 0.91 °C | 0.76 °C | 0.16 °C | 0.24 °C
17 | Clc1ccc(C2(c3ccc(-c4cn[nH]c4)cc3)CCNCC2)cc1 | 1.65 °C | 0.98 °C | 0.54 °C | 0.22 °C | -0.1 °C | 0.01 °C | 1.21 °C | 0.59 °C | 0.25 °C | 1.03 °C
18 | CNC(=O)c1ccccc1Sc1ccc2c(/C=C/c3ccccn3)n[nH]c2c1 [Axitinib] | 0.01 °C | 1.21 °C | 1.17 °C | 0.65 °C | -0.05 °C | 0.68 °C | 0.49 °C | 0.53 °C | 3.54 °C | -0.24 °C
19 | Cn1nccc1Nc1nccc(-c2ccn([C@H](CO)c3ccc(Cl)c(F)c3)c(=O)c2)n1 | 1.99 °C | -0.22 °C | 0.52 °C | 0 °C | 0.09 °C | 0.22 °C | -0.02 °C | 0.98 °C | 0.71 °C | -0.12 °C
20 | O=C1NC(=O)C(c2cnc3ccccn23)=C1c1cn2c3c(cc(F)cc13)CN(C(=O)N1CCCCC1)CC2 | 1.16 °C | 3.68 °C | 2.25 °C | 0.82 °C | 0.19 °C | 0.64 °C | 1.59 °C | 1.8 °C | 0.04 °C | 2.16 °C
21 | C[C@@H](Oc1cc(-n2cnc3ccc(CN4CCN(C)CC4)cc32)sc1C(N)=O)c1ccccc1C(F)(F)F | 0.34 °C | 0.7 °C | 0.72 °C | 0.17 °C | 0.69 °C | 0.44 °C | 1.22 °C | 3.01 °C | -0.04 °C | 0.25 °C
